In the library only some 8.1% were active in any assay of this set; here they are far more common.
RORg inh – inhibitors of mouse ROR gamma transcriptional activity; AID 2551; 5.4% of 310,000 active; Drosophila S2 Gal4-RORgamma UAS-luciferase reporter, 20 h; Potency, µM (top dose mostly 53.6 µM), for the others: at the highest dose activity change, negative = inhibition, actives largely listed as inhibitors; P51450; note: % is set by controls: 0 for no effect and ±100 for the full control effect; nearly all actives have a fitted effect of over 60% in size
Target sequence (P51450 whole entry, looked up, the tested form may be a part): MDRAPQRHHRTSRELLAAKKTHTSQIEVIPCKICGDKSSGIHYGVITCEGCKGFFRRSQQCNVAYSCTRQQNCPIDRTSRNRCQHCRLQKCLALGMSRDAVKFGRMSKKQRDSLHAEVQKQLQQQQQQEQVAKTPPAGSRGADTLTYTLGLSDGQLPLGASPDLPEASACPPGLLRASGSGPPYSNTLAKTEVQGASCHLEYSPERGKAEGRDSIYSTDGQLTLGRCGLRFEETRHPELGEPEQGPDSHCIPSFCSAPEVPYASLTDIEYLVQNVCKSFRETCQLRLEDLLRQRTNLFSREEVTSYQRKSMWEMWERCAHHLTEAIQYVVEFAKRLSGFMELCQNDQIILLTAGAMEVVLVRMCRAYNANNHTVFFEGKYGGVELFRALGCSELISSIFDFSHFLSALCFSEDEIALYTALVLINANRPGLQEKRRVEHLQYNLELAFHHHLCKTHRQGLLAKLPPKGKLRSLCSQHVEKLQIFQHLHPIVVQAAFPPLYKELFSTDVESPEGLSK
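Drosophila S2 cells stably expressing Gal4-DBD/mouse RORγ fusion under metallothionein promoter plus UAS-luciferase; compound 1 h, then 700 uM CuSO4 induction for 20 h at ambient temperature; inhibition read as reduced luminescence.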
Epigenetic reg – derepresses silenced GFP reporter in murine cells | murine LDR cells, GFP reporter derepression, 30 h | Potency, µM (series often up to 53.9 µM), for the others: at the top dose GFP activation, usual class: activators | 0.2% of 280,000 active | AID 1865; note: % of control where 0% means no effect; nearly all actives have a fitted effect of over 60% in size
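Murine LDR cells carrying a silenced, genomically integrated CMV-driven GFP reporter were exposed to compound for 30 hours at 37 C. After PBS washes, GFP-positive cells (20–120 um objects) were counted by laser-scanning microplate cytometry.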
Gal4-VP16 FLuc – inhibits Gal4-VP16 luciferase reporter, ROR gamma counter-screen; AID 2546; Potency, µM (doses to about 53.6 µM), for the others: at the highest dose activity, negative = inhibition, actives largely listed as inhibitors; 3.5% of 310,000 active; Drosophila S2 Gal4-VP16 UAS-luciferase, luminescence, 20 h;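 note: Gal4-VP16 expression switched on by copper sulfate through the metallothionein promoter; % is set by controls: 0 for no effect and ±100 for the full control effect; nearly all actives have a fitted effect of over 50% in size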
PINK1 expr mod – changes PINK1 expression. Potency, µM (doses to about 76.6 µM), inactives show top-dose activation (PINK1 increase), usual class: activators. 0.2% of 410,000 active. PINK1 immunofluorescence, high-content cytometry, 24 h; active = well fitted activation curve with a large enough effect; inconclusive = small, poorly fitted or top-dose-only effect; cell line not stated here; note: % of control where 0% means no effect; nearly all actives have a fitted effect of over 65% in size
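PINK1 protein, normally rapidly degraded, was detected by immunofluorescence after 24 hour compound treatment of a stable cell line. Titration data (5 concentrations) came from laser-scanning cytometry, with CCCP-treated wells as controls.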
Sfp inh – Sfp phosphopantetheinyl transferase inhibition | Biochemical Sfp PPTase activity, qHTS | Potency, µM, without a hit: largest response in the series, negative = inhibition, actives largely listed as inhibitors | 3.5% of 310,000 active | AID 1490;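 note: the enzyme is Sfp with the accession as filed and its product quenches rhodamine fluorescence; 0% = enzyme reaction without inhibitor and -100% = no enzyme wells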
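Reaction rates are the 30-min fluorescence difference (ex 525, em 598 nm) in wells containing 15 nM Sfp, 5 uM rhodamine-CoA and 12.5 uM BHQ-2-YbbR at pH 7.6 with 10 mM MgCl2.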
ClpP mod – qHTS Assay for Activators of ClpP; Potency, µM (series often up to 57.5 µM), inactives show at the top dose activity change, negative = active; AID 651965, 2013; 1.9% of 340,000 active; purified B. subtilis ClpP, FRET peptide cleavage, 20 min; active = well fitted falling curve with a large enough effect; inconclusive = small, poorly fitted or top-dose-only effect; inactive = no such curve, though single readings can be large or run the other way; note: the source files actives as falling curves though it sought activators and does not explain the sign; nearly all actives have a fitted effect of over 65% in size
Target sequence (P80244 whole entry, looked up): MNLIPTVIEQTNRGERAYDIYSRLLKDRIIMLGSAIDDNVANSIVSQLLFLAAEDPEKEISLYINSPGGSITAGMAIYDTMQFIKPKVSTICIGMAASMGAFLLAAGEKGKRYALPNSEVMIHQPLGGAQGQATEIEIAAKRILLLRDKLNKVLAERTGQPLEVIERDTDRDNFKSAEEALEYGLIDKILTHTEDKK
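ClpP 10 microg/mL final, pH 8 Tris/KCl buffer with BSA, glycerol, Tween-20; compound pinned in; FRET-FV substrate; RT 20 min; Ex320/Em430; ΔFRET vs ADEP 5.8 microM, DMSO, no enzyme.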
An asterisk follows results filed as active; ? = inconclusive; / = no result given; [ ] = dose if it differs, or a comment. Unless noted, calls come from the whole dose curve; as a rule, active = well fitted curve in the direction sought with a large enough effect; inconclusive = small, poorly fitted or top-dose-only effect, or another doubt; inactive = no such curve, though single readings can be large; an effect the other way counts as inactive or inconclusive. Potency is the fitted concentration of half-maximal effect.

SMILES | RORg inh | Epigenetic reg | Gal4-VP16 FLuc | PINK1 expr mod | Sfp inh | ClpP mod
Cc1cccc(C)c1NC(=O)CSc1nnc(-c2ccco2)c(-c2ccco2)n1 | 20% | -3% | -4% | 1% | 11µM* | 1%
COc1ccc(C/C(C)=N/NS(=O)(=O)c2ccc(Br)cc2)cc1 | 10µM* | 0% | ? | 0% | -18% | 1%
O=C(Cn1ncc2c3ccccc3n(Cc3ccc(F)cc3)c2c1=O)NCc1ccccn1 | / | 3% | / | 0% | / | -24%
CCOC(=O)c1[nH]c2ccc(OC)cc2c1NC(=O)C(C)N1CCC2(CC1)OCCO2 (stereo unspecified) | -2% | -2% | -5% | / | -4% | /
CCN(CC)c1ccc(C(=C2C=CC(=[N+](CC)Cc3cccc(S(=O)(=O)[O-])c3)C=C2)c2ccc(N(CC)Cc3cccc(S(=O)(=O)O)c3)cc2)cc1 | -16% | / | 11µM* | / | ? | /
COC(=O)c1ccc(CSc2nc3scc(-c4cccs4)c3c(=O)[nH]2)o1 | 0% | 3% | 7% | -1% | 56µM* | -1%
Cc1ccc(/C=N/N2CCCCC2)o1 | -34% | 1% | 3% | -2% | -42% | /
Cc1ccc(NC(=O)CCCN2C(=S)NC(C)(C)CC2C)cc1 (stereo unspecified) | 13µM* | -1% | ? | 0% | 26% | 0%
Cc1ccc(C)c(NC(=S)N(CCc2ccncc2)C(C)C)c1 | 11µM* | 0% | -8% | 3% | 7% | /
O=C(Nc1cccc2ccccc12)N1CCOCC1 | -6% | 0% | -1% | 3%[38.3 µM] | 16% | 25µM*
CCOC(=O)c1c(C)oc2c1c1c(c3ccccc32)OCN(Cc2ccccn2)C1 | 7.1µM* | -1% | 11µM* | 0% | ? | -3%
COc1ccccc1CNc1ccc(C(=O)O)cc1 | 3% | 0% | ? | -1% | 23% | -7%
Cc1ccc(SCc2nc(-c3ccncc3)no2)cc1 | 37% | 0% | 7% | 5% | 10% | 1%
O=C(c1ccc(F)cc1)N1CCCCC(Sc2nnnn2-c2ccccc2)C1=O (stereo unspecified) | 38% | 0% | 1% | 1% | -6% | 28µM*
Cc1cc(C(=O)NCC2CCC3(CCN(Cc4ccc5ccccc5c4)CC3)O2)n(C)n1 (stereo unspecified) | / | / | / | 1% | / | /
O=S(=O)(c1ccc(F)cc1)N1CCC(Oc2cccc(C(F)(F)F)c2)CC1 | / | -1% | / | 3% | / | 0%
Cc1c(Cl)cccc1NC(=S)N(CCN(C)C)C(C)c1ccccn1 (stereo unspecified) | 13µM* | 1% | ? | 2% | -22% | /
COc1ncc2nc(-c3cccs3)c(=O)n(Cc3ccc(F)cc3)c2n1 | -21% | / | -6% | 0% | -9% | /
CC(=O)N1CCc2cc(Br)cc(S(=O)(=O)CCC(=O)NCc3ccc(F)cc3)c21 | / | 1% | / | 1% | / | -1%
CN1C(=O)C[C@H](C(=O)O)[C@@H]1c1cccnc1 | -1% | / | -4% | / | -9% | /
COC(=O)C(N)Cc1ccc(O)c(O)c1 (stereo unspecified) | 5% | 0% | -2% | 4% | -23% | -2%
COc1ccc(/C(O)=C/c2nc3ccc(C(=O)NCCc4cccc(C)c4)cc3[nH]c2=O)cc1OC | -10% | 18µM* | ? | 20% | 26% | -1%
COc1ccc(N2CCN(C(=O)c3cc4c(=O)n(Cc5cccs5)ccc4nc3C)CC2)cc1 | / | ? | / | 5% | / | -13%
COC(=O)c1cc(OC)c(OC)c(OC)c1NC(=O)c1cc(=O)n(C)c(=O)n1C | / | -1% | / | 0% | / | 0%
C#CCOCCOCCOCCNc1nc(N2CCN(C(=O)C(Cc3cc4ccccc4[nH]3)n3cc(C(N)C(C)CC)nn3)CC2)nc(N2CCN(C(=O)C(Cc3cc4ccccc4[nH]3)n3cc(C(N)C(C)CC)nn3)CC2)n1 (stereo unspecified) | -3% | 0% | -14% | 19% | 18µM* | -11%
SMILES | RORg inh | Epigenetic reg | Gal4-VP16 FLuc | PINK1 expr mod | Sfp inh | ClpP mod
CC1(C)OC2C(CO)OC(n3cnc4c(=S)nc(N)[nH]c43)C2O1 (stereo unspecified) | / | / | / | 0% | / | -5%
O=C1C2=CC[C@H]3C(=O)N(C4CCCCC4)C(=O)[C@@H]3[C@@H]2[C@H](O)[C@@H]2O[C@H]12 | 2µM* | ? | ? | / | ? | /
Cc1ccccc1NC(=S)N(Cc1ccco1)C(C)c1ccccn1 (stereo unspecified) | 13µM* | -2% | ? | 1% | 79µM* | /
CCCCCCCCNC(=O)/C(C#N)=C/c1ccccc1[N+](=O)[O-] | 3.2µM* | -1% | 7.9µM* | -2% | -2% | -5%
Cc1c(NC(=O)c2ccccc2NC(=O)c2ccccc2)cccc1C(=O)O | -16% | / | -3% | 0% | 24% | -2%
CC(=O)NC(=S)Nc1ccc(S(=O)(=O)N(C)Cc2ccccc2)cc1 | -5% | -1% | -12% | -1% | -7% | /
CC(C)Cc1nnc(NC(=O)CN2C(=O)c3ccccc3C2=O)s1 | -16% | 6% | 7% | 0% | 22µM* | /
O=C(N/N=C/c1cn(-c2ccccc2)nc1-c1cc2ccccc2o1)c1ccccc1Br | ? | 0% | 5µM* | 1% | 22% | 1%
Cc1cccc(C)c1-n1ncc(C(=O)Nc2ccc3c(c2)OCCO3)c1C1CCN(C(=O)OC(C)(C)C)CC1 | / | 0% | / | 3% | / | -3%
CCC1=C/C(=C/N(C)c2ccccc2)C(=O)S1 | -22% | 0% | 21% | -2% | 50µM* | -4%
O=C(CSc1nnc(CN2CCOCC2)n1-c1ccccc1)N1CCc2ccccc21 | 0% | 2% | -3% | -1% | 11% | 0%
COCCOC(=O)c1ccccc1C(=O)OCCOC | -9% | / | 9% | / | / | /
COc1ccc(-c2nc(-c3ccncc3)no2)c(OC)c1 | 7.9µM* | / | ? | 0% | 0% | -2%
Cc1ccc(C2NC(=O)NC3=C2CCc2ccccc23)cc1 (stereo unspecified) | -89% | 1% | -26% | 3%[38.3 µM] | ? | ?
CCCS/C(N)=N/N=C/c1ccccc1O | 0.63µM* | 1% | 1.4µM* | 2% | -2% | -2%
Cc1ccccc1OCC1CO1 (stereo unspecified) | -4% | / | -14% | / | / | /
Cc1cc(C)nc(/N=C2/NC(=O)CS2)n1 | 4% | -1% | -1% | -1%[38.3 µM] | 32µM* | 0%
CCOc1ccccc1N1C(=O)CC(Sc2n[nH]c(-c3ccccc3)n2)C1=O (stereo unspecified) | 3.5µM* | 5% | -71% | -2% | 35µM* | /
CCN(C(=O)COC(=O)c1cc(-c2ccc(C)o2)nc2ccccc12)C1CCS(=O)(=O)C1 (stereo unspecified) | ? | -1% | -2% | 3% | 20µM* | /
Cc1ccc2c(c1)-c1c(cnn1CC(=O)N1CCN(c3cc(C)ccc3C)CC1)CO2 | / | 1% | / | 1% | / | 1%
N#C/C(=C\c1ccccc1[N+](=O)[O-])C(=O)NCc1ccccc1 | ? | 1% | ? | 9% | -8% | /
Fc1ccc(CNc2nc(-c3ccco3)cc(C(F)(F)F)n2)cc1 | 13% | 0% | -8% | 19% | 4% | 25µM*

Compound activity: PubChem, National Center for Advancing Translational Sciences (NCATS)
